Assay results as given in PubChem BioAssay AID588334 (Broad Institute, 2011).
Out of some 300,000 compounds screened, about 2,300 (0.77%) were called active. The entries come from a sample that favours actives as a whole. Unmarked numbers belong to inactive results.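 The calls were made as follows: active = mean activation of at least 80% with every replicate also reaching 80%; inconclusive = mean reaches 80% but some replicate falls short; inactive = the rest.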

assay: activators of MITF-driven TRPM1 promoter reporter, primary screen, cell-based, SK-MEL-5, luciferase, single point (AID 588334); settings: SK-MEL-5 TRPM1-promoter luciferase, 24 h; at 12.5 µM; stronger effect = higher value; % of positive control, neutral wells = 0;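 also: 0% = neutral control wells and 100% = parthenolide positive control wells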

Structure (SMILES)	activation
O=c1ccn([C@@H]2O[C@H](CNS(=O)(=O)c3cc4ccccc4s3)[C@@H](O)[C@H]2O)c(=O)[nH]1	-4.34%
CC(C)CNC(=O)c1cc(-c2ccc(Br)cc2)on1	124% (active)
O=C(Nc1nc(-c2cccnc2)cs1)c1ccccc1F	72.7%
COc1ccc(Nc2ccc3ccccc3c2)cc1	101% (active)
O=C(CN1CCN(c2ccccn2)CC1)N1CCc2ccccc21	19.8%
Cc1cc(CN(C)C(=O)c2cc(COc3ccc(C)c(C)c3)on2)n[nH]1	11.7%
COc1ccc(-c2nnc(SCc3cccnc3)o2)cc1	72%
COc1ccc2nc(SCc3ccccc3)nc(C)c2c1	91.9% (active)
CCOc1ccc(Cn2nnc(C(=O)NCc3ccccc3)c2N)cc1	0.298%
CCOc1cccc(C(=O)Nc2nnc(-c3cccs3)s2)c1	25.8%
COc1ccc(N=C(C)c2sc3ccccc3c2O)cc1	123% (active)
Cc1ccccc1OCC(=O)Nc1ccc(S(=O)(=O)N2CCOCC2)cc1	-5.13%
COc1cccc(CC(=NO)c2cccc(OC)c2)c1	1.7%
CC(=O)NS(=O)(=O)c1ccc(NC(=O)C2C3C=CC(C3)C2C(=O)O)cc1 (stereo unspecified)	-12.7%
COC(=O)CSc1nc(C)c2ccc(OC)cc2n1	16.3%
COc1ccc(CNc2nc(NCc3ccc(OC)cc3)c3ncn(C4CCCC4)c3n2)cc1	-22%
Fc1cccc(Cl)c1CSc1ccc(-c2ccco2)nn1	93.7% (active)
CSCCC(NC(=O)COc1ccccc1)C(=O)N1CCN(c2cccc(C(F)(F)F)c2)CC1 (stereo unspecified)	8.6%
CC1CCc2c(sc3nc4n(c(=O)c23)CCS4)C1 (stereo unspecified)	73.6%
CCc1c(C)c2ccc(OC3CCCCC3=O)cc2oc1=O (stereo unspecified)	92.6% (active)
NC(=O)c1ncn([C@@H]2O[C@H](CNCc3cnc(N4CCOCC4)s3)[C@@H](O)[C@H]2O)n1	-0.075%
COc1ccc(NC(=S)N2CCCC(CO)C2)c(OC)c1 (stereo unspecified)	-5.46%
CCCc1nc(SCC(=O)Nc2ccc(S(=O)(=O)N(C)C)cc2)c2ccccc2n1	-0.188%

Structure (SMILES)	activation
Brc1ccc(CSc2ccc(-c3ccco3)nn2)cc1	71.9%
Cc1cccc(N2O[C@H]3C=CC2CCCC3)n1	63.6%
COc1ccc(CC(=O)N[C@@H]2c3cc(OC)c(OC)cc3C[C@H]2OCc2ccccc2)cc1	-0.621%
COc1ccc(CNCCCNCc2ccc(OC)c(OC)c2)cc1OC	7.54%
CCC(C)C1(C2CCCC2)NC(=O)NC1=O (stereo unspecified)	-0.575%
O=C(c1ccc(F)cc1)N1CCCC(c2nc(-c3cccs3)no2)C1 (stereo unspecified)	-6.36%
Cc1cc(NC(=O)c2ccc(F)cc2)ccc1NC(=O)c1ccco1	10.4%
COc1ccc2c(c1)C(=O)CC(c1ccccc1)O2 (stereo unspecified)	54.8%
Cc1occc1C(=O)Nc1nnc(C2CCCCC2)s1	91.3% (active)
O=C(Nc1ccc(Cl)cn1)c1ccc2c(c1)OCCO2	5.88%
CCN(CC)CCCC(C)n1c2nc(=O)[nH]c(=O)c-2nc2cc(Cl)ccc21 (stereo unspecified)	-84%
Cc1ccc2cc(/C=N/Nc3ccc(C(=O)O)cc3)c(Cl)nc2c1	99.2% (active)
O=C(NC(=S)NC1CCCCC1)c1ccc(Cl)cc1	138% (active)
CC(C)(C)C(=O)c1cnc(Nc2ccccc2)s1	124% (active)
c1ccc2c(CSCc3nc4ccccc4[nH]3)cccc2c1	-9.4%
S=C(Nc1ccccc1)Nc1ccc2ccccc2c1	1.98%
CCCOc1ccc(C(=O)NCCc2ccccc2)cc1	-2.06%
Cc1occc1C(=O)Nc1nnc(-c2ccncc2)s1	23%
CC(C)c1ccc(C=NNc2ccc([N+](=O)[O-])cn2)cc1	16.4%
Cc1cc2c(cc1C)NC1(C[C@H]3CCC(=O)N4CC[C@@H](C1)[C@@H]34)C(=NC(C)(C)CC(C)(C)C)N2 (stereo partly specified)	-10%
Cc1ccc(C)c(S(=O)(=O)N2CCN(c3ncnc4sccc34)CC2)c1	-33.1%
COc1ccc(N2CCN(Cc3nnc(-c4ccccc4)o3)CC2)cc1	-2.12%
COC1=NC2=NCCN2C(OC)=N1	4.31%
